# Source: article PMC8384837, “Expanding the binding specificity for RNA recognition by a PUF domain”
# Key:
# Test in all cases: yeast three-hybrid, YBZ-1, SC-Leu-His + 0.5 mM 3-AT, 4 days
# Settings in all cases: tags: N-Gal4 AD-HA kept; label: inside an RPR1-promoter hybrid RNA with tandem MS2 sites; ssRNA
# [1] = biological target: PUM1 PUF domain R1-KVS (Homo sapiens, UniProt Q14671 828-1176, S863K;R864V;Q867S)
# Summary of the method: (§1)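 The interaction score is the logarithmic change in variant frequency from input to selection. It uses log2, with a pseudocount of 1 for absent variants, and frequencies came from PCR-amplified, Illumina-sequenced repeat regions. The libraries were Pumilio-1 PUF domains randomized at the three base-contacting residues per repeat, co-expressed with matching RNA elements in strain YBZ-1 (LexA–MS2 coat fusion, HIS3 reporter). Plating lasted four days on SC-Leu (input) or SC-Leu-His + 0.5 mM 3-AT (selection).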
# [2] = biological target: PUM1 PUF domain R3-LFT (Homo sapiens, UniProt Q14671 828-1176, C935L;R936F;Q939T)
# Summary of the method: as §1
# [3] = biological target: PUM1 PUF domain R3-IFV (Homo sapiens, UniProt Q14671 828-1176, C935I;R936F;Q939V)
# Summary of the method: as §1
# [4] = biological target: PUM1 PUF domain R5-WHC (Homo sapiens, UniProt Q14671 828-1176, C1007W;R1008H;Q1011C)
# Summary of the method: as §1
# [5] = biological target: PUM1 PUF domain R5-FHT (Homo sapiens, UniProt Q14671 828-1176, C1007F;R1008H;Q1011T)
# Summary of the method: as §1
# [6] = biological target: PUM1 PUF domain R7-RSR (Homo sapiens, UniProt Q14671 828-1176, S1079R;N1080S;E1083R)
# Summary of the method: as §1
# [7] = biological target: PUM1 PUF domain R5-LYG (Homo sapiens, UniProt Q14671 828-1176, C1007L;R1008Y;Q1011G)
# Summary of the method: as §1
# [8] = biological target: PUM1 PUF domain R3-DHV (Homo sapiens, UniProt Q14671 828-1176, C935D;R936H;Q939V)
# Summary of the method: as §1
# [9] = biological target: PUM1 PUF domain R8-KFA (Homo sapiens, UniProt Q14671 828-1176, N1122K;Y1123F;Q1126A)
# Summary of the method: as §1
# [10] = biological target: T1, PUM1 PUF domain R6-CWR (Homo sapiens, UniProt Q14671 828-1176, N1043C;Y1044W;Q1047R)
# T1 sequence: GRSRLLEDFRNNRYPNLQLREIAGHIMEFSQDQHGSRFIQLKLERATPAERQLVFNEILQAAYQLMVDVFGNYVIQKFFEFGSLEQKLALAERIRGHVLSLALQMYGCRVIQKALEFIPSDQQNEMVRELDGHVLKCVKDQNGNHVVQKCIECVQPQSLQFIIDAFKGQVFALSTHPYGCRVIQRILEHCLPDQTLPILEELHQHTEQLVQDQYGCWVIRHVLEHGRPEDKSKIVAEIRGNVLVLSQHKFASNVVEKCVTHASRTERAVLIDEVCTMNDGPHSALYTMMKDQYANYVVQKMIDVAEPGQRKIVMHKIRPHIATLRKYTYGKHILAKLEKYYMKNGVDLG
# Summary of the method: as §1
sequence,measurement,setting,value
GGCUAGAACUAGUGGAUCCCCCGGCGCCCGGCGGCUCGAGCCCGGGUAAGUGUAAAUCGUCUGCAUGCCGCCGGGCGCCAUGCCUGCAGGUCGACUCUAGAAAACAUG,binding signal,[1],5.01 log2 enrichment (interaction score)
GGCUAGAACUAGUGGAUCCCCCGGCGCCCGGCGGCUCGAGCCCGGGUAAGUGUAAUUAGUCUGCAUGCCGCCGGGCGCCAUGCCUGCAGGUCGACUCUAGAAAACAUG,binding signal,[2],5.16 log2 enrichment (interaction score)
same,binding signal,[3],4.5 log2 enrichment (interaction score)
GGCUAGAACUAGUGGAUCCCCCGGCGCCCGGCGGCUCGAGCCCGGGUAAGUGUAAAUUGUCUGCAUGCCGCCGGGCGCCAUGCCUGCAGGUCGACUCUAGAAAACAUG,binding signal,[1],4.64 log2 enrichment (interaction score)
GGCUAGAACUAGUGGAUCCCCCGGCGCCCGGCGGCUCGAGCCCGGGUAAGUGUCAAUAGUCUGCAUGCCGCCGGGCGCCAUGCCUGCAGGUCGACUCUAGAAAACAUG,binding signal,[4],3.6 log2 enrichment (interaction score)
same,binding signal,[5],2.81 log2 enrichment (interaction score)
GGCUAGAACUAGUGGAUCCCCCGGCGCCCGGCGGCUCGAGCCCGGGUAAGUCUAAAUAGUCUGCAUGCCGCCGGGCGCCAUGCCUGCAGGUCGACUCUAGAAAACAUG,binding signal,[6],3.42 log2 enrichment (interaction score)
GGCUAGAACUAGUGGAUCCCCCGGCGCCCGGCGGCUCGAGCCCGGGUAAGUGUUAAUAGUCUGCAUGCCGCCGGGCGCCAUGCCUGCAGGUCGACUCUAGAAAACAUG,binding signal,[7],2.42 log2 enrichment (interaction score)
GGCUAGAACUAGUGGAUCCCCCGGCGCCCGGCGGCUCGAGCCCGGGUAAGUUUAAAUAGUCUGCAUGCCGCCGGGCGCCAUGCCUGCAGGUCGACUCUAGAAAACAUG,binding signal,[6],4.84 log2 enrichment (interaction score)
GGCUAGAACUAGUGGAUCCCCCGGCGCCCGGCGGCUCGAGCCCGGGUAAGUGUAAGUAGUCUGCAUGCCGCCGGGCGCCAUGCCUGCAGGUCGACUCUAGAAAACAUG,binding signal,[2],6.89 log2 enrichment (interaction score)
same,binding signal,[3],3.32 log2 enrichment (interaction score)
same,binding signal,[8],1.77 log2 enrichment (interaction score)
GGCUAGAACUAGUGGAUCCCCCGGCGCCCGGCGGCUCGAGCCCGGGUAAGCGUAAAUAGUCUGCAUGCCGCCGGGCGCCAUGCCUGCAGGUCGACUCUAGAAAACAUG,binding signal,[9],6.97 log2 enrichment (interaction score)
GGCUAGAACUAGUGGAUCCCCCGGCGCCCGGCGGCUCGAGCCCGGGUAAGUGUAAAUAGUCUGCAUGCCGCCGGGCGCCAUGCCUGCAGGUCGACUCUAGAAAACAUG,binding signal,[9],4.75 log2 enrichment (interaction score)
same,binding signal,[7],3.46 log2 enrichment (interaction score)
same,binding signal,[10],5.42 log2 enrichment (interaction score)
same,binding signal,[3],4.8 log2 enrichment (interaction score)
same,binding signal,[8],4.2 log2 enrichment (interaction score)
